# Compound activity: PubChem, National Center for Advancing Translational Sciences (NCATS)
# Only some compounds are listed: those with a hit (about 12% of all), similar ones and a draw of the others.
# NS1 function inh – inhibitors of influenza NS1 protein function; Potency, µM (highest dose often 46.1 µM); actives 0.4% (n = 270,000); AID 2326; calls by dose curve; note: actives are rising curves; nearly all actives have a fitted effect of over 50% in size
#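 Recovery from NS1-induced slow growth read by OD600 in budding yeast switched to galactose assay medium (pH 6.0, -URA) at 1:100 dilution. Compound 23 nl per well; the matching strain lacking NS1 serves as control.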
# Pf growth 48h – P. falciparum growth inhibition at 48 hours (one generation) | P. falciparum luciferase growth in erythrocytes, 48 h | Potency, µM (series often up to 28.7 µM), hits mostly inhibitors | actives 5.9% (n = 310,000)
#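 Parasite viability was followed by luminescence of a genomically integrated firefly luciferase. Cultures held 0.1% parasitemia at 2% hematocrit (final), incubated under 5% CO2 at 37 C.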
# Pf growth 96h – P. falciparum growth inhibition at 96 hours. P. falciparum luciferase reporter growth, 96 h. Potency, µM (top dose mostly 28.7 µM), usual class: inhibitors. actives 6.9% (n = 320,000)
#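 P. falciparum expressing integrated firefly luciferase, in erythrocytes at 2% hematocrit, 0.05% parasitemia, incubated with compounds 96 h at 37 C, 5% CO2. Growth inhibition read as loss of luminescence; two-generation exposure targets delayed-death apicoplast inhibitors.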
# AMA1 RON2 block – disrupts binding of P. falciparum AMA1 to RON2; Potency, µM (titrated, usually from 58.2 µM), usual class: inhibitors; AlphaScreen AMA1-biotinylated RON2 peptide binding; AID 720542; actives 0.2% (n = 360,000); note: nearly all actives have a fitted effect of over 45% in size
#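 AMA1 (3D7) with his tag at 25 nM final met compounds first, then biotinylated RON2 peptide at 25 nM; detection used donor plus acceptor beads, 10 µg/mL apiece, read by AlphaScreen after 30 min at room temperature.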
# SARS PLpro yeast-1 – blocks SARS-CoV papain-like protease in a yeast assay; S. cerevisiae expressing SARS-CoV PLpro, growth rescue; Potency, µM (highest dose often 32.9 µM), usual class: activators; actives 0.19% (n = 330,000); AID 485353; calls by dose curve; note: nearly all actives have a fitted effect of over 55% in size
# HCV inh – blocks hepatitis C virus | Huh7.5.1 HCVcc-Cre infection, luciferase reporter, 44 h | Potency, µM (series often up to 41.8 µM), actives largely listed as inhibitors | actives 3.4% (n = 340,000) | AID 651820
#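 Compounds are dispensed onto cells plated 4 h earlier at 1,000 per well, with HCVcc-Cre virus (about 0.5 moi) added next. Following 44 h of culture, luminescent signal is measured for 15 sec after 15 min with substrate at room temperature.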
# SARS PLpro yeast-2 – Inhibits SARS-CoV PLP in yeast, hit validation; shares compounds with SARS PLpro yeast-1; yeast expressing SARS-CoV PLpro, growth phenotype rescue; calls only; actives 19% (n = 1,000); AID 652038; call rule not given here
# Hits are given with their value; n = inactive; u = inconclusive; x = no result given; + = active, no number; [ ] = another dose, or the depositor's remark. Unless noted, calls come from the whole dose curve; as a rule, active = well fitted curve in the direction sought with a large enough effect; inconclusive = small, poorly fitted or top-dose-only effect, or another doubt; inactive = no such curve, though single readings can be large; an effect the other way counts as inactive or inconclusive.
SMILES,NS1 function inh,Pf growth 48h,Pf growth 96h,AMA1 RON2 block,SARS PLpro yeast-1,HCV inh,SARS PLpro yeast-2
O=C(NCCC(=O)N1CCN(S(=O)(=O)c2ccccc2Cl)CC1)Nc1ccccc1,x,u,u,n,n,u,x
CCc1cccc(OCCOC(=O)CNS(=O)(=O)c2ccc(NC(C)=O)cc2)c1,x,n,n,n,n,n,x
O=C(N/N=C/c1ccc(OC(F)F)cc1OC(F)F)c1ccc(Br)cc1,n,n,u,n,x,u,n
Cc1c(Cl)cccc1NC(=S)N1CCN(C(=O)C2CCCO2)CC1 (stereo unspecified),n,n,n,n[11.6 µM],n,n,x
COc1ccc(-c2cc(=Nc3c(C)n(C)n(-c4ccccc4)c3=O)c3ccccc3o2)cc1,x,n,n,n,n,u,x
Cc1cc(SC#N)cc(C)c1NC(=O)CCl,n,n,n,n,x,n,n
Cc1nn(CC(=O)NC2(C)CCS(=O)(=O)C2)c(C)c1S(=O)(=O)N(C)C (stereo unspecified),x,x,x,n,u,n,n
CCOC(=O)C(O)(c1ccc(NC(=O)NC2CCCCC2)cc1)C(F)(F)F (stereo unspecified),n,x,n,n,n,u,x
CC(=O)NC(CC(=O)Nc1ccc(S(=O)(=O)NC2=NCCCCC2)cc1)c1ccccc1 (stereo unspecified),x,n,n,n,u,u,n
O=C(NCC1CCCN(Cc2cccc(F)c2)C1)c1cccc2ccccc12 (stereo unspecified),n,n,u,n,n,n,x
COc1cccc(CNC(=O)c2ccc(CS(=O)(=O)Cc3ccccc3C)o2)c1,n,n,n,n,u,n,n
O=C(NCCc1c[nH]c2ccccc12)c1cccc(S(=O)(=O)Nc2ccccc2Cl)c1,u,n,u,n,n,n,x
Brc1ccc(CSc2nnc3ccccn23)cc1,x,n,n,n,n,n,x
CCn1c(C)nc2cc(C(=O)N/N=C/c3ccccc3C)ccc21,n,n,u,n,n,n,x
COc1cccc(C=NNc2nnc(NN=Cc3cccc(OC)c3OC)c3ccccc23)c1OC,x,x,x,n,x,u,x
O=C(NN=Cc1ccc(O)cc1O)c1ccccc1NS(=O)(=O)c1cccs1,x,x,x,n,1.1µM,u,n
CCn1c(SCC(=O)N2c3ccccc3CCc3ccccc32)nc2c1c(=O)n(C)c(=O)n2C,n,x,x,n,x,n,x
COc1ccc2nc(SCC(=O)N3CC(=O)Nc4ccccc43)c(C#N)cc2c1,n,x,u,n,u,u,n
Cc1cc(C)c2nc(N3CCC(C(=O)NCCCN4CC(C)CC(C)C4)CC3)sc2c1 (stereo unspecified),x,n,n,n,n,u,x
CC/C(CC(c1ccccc1)c1c(O)c2ccccc2oc1=O)=N\NC(N)=S (stereo unspecified),n,n,u,n,13µM,n,n
NC(N)=NS(=O)(=O)c1ccc(NC(=S)NC(=O)Cc2ccc(Cl)cc2)cc1,n,n,n,n,n,n,x
COc1ccc(-c2c/c(=N\c3nc(-c4ccccc4)c(C)s3)c3ccccc3o2)cc1O,n,u,x,n,u,u,+
O=C1CSC(c2ccc(F)cc2)N1c1ccccc1F (stereo unspecified),n,n,u,n,n,n,x
N#CC1=C(N)Oc2c(c(=O)oc3ccccc23)C1c1cccnc1 (stereo unspecified),n,n,u,n,u,n,n
CCN(CC)S(=O)(=O)c1ccc(NC(=S)NC(=O)CC(C)C)cc1,u,u,u,n,x,n,n
SMILES,NS1 function inh,Pf growth 48h,Pf growth 96h,AMA1 RON2 block,SARS PLpro yeast-1,HCV inh,SARS PLpro yeast-2
COC(=O)[C@]1(CC(C)C)N[C@H](c2ccc(-c3ccc(C(C)=O)cc3)cc2)[C@@H]2C(=O)N(C)C(=O)[C@@H]21,x,x,x,n,n,n,x
CC(C)NC(=O)c1cc(C2CCCCN2S(=O)(=O)c2ccc(C#N)cc2)on1 (stereo unspecified),x,x,x,n,x,x,x
COc1ccc(C2C(C(C)=O)=C(O)C(=O)N2CCc2ccccc2)c(OC)c1 (stereo unspecified),n,n,x,n,n,n,x
Cc1cccc(C)c1N1CCN(C(=O)N2CCCCC2)CC1,n,u,n,n,n,n,x
CC[n+]1c(/C=C(/C)SC)sc2ccccc21,n,1.7µM,u,n,3.5µM,u,n
COc1ccc(/C=N/NC(=O)c2cccc(NC(C)=O)c2)c(C(=O)O)c1OC,x,u,u,n,n,n,x
O=C(NCCOc1ccccc1)c1cccc(S(=O)(=O)N2CCN(Cc3ccccc3)CC2)c1,x,x,x,n,x,x,x
O=C(Nc1ccccc1)N1CCCC(c2nc(-c3cccs3)no2)C1 (stereo unspecified),n,n,x,n,16µM,u,n
Cc1cc(Oc2cc(NN3CCCCC3)c([N+](=O)[O-])cc2[N+](=O)[O-])ccc1[N+](=O)[O-],n,n,u,u,n,n[8.37 µM],x
O=C(Oc1ccccc1)c1ccc2c(c1)C(=O)N(Cc1ccncc1)C2=O,n,n,n,n,n,n,x
CCN1C(=O)/C(=C2/C=CC=CN2C)OC1=S,n,n,n,n,11µM,n,n
CC1Sc2ccc(S(=O)(=O)N3CCN(c4ccccc4)CC3)cc2NC1=O (stereo unspecified),n,n,u,n,n,u,x
Cc1ccc2c(c1)C1CN(C)CCC1N2S(=O)(=O)c1cccc(C(F)(F)F)c1 (stereo unspecified),x,u,u,n,n,n,x
O=C(CSCc1cccc(Br)c1)NC1CC1,n,n,n,n,u,n,n
O=C(N/N=C/c1c(O)n(C2CC2)c(=S)[nH]c1=O)c1ccccc1O,n,n,u,n,13µM,n,n
CN(CC(=O)Nn1cnnc1)S(=O)(=O)c1ccc(Br)cc1,n,n,n,n,3.5µM,n,n
O=C(NC1CCC(O)CC1)c1ccc(Br)o1 (stereo unspecified),x,x,x,n,4.5µM,n,n
CC(=O)C(Sc1nn(C)c(=S)s1)C(=O)Nc1ccccc1 (stereo unspecified),n,n,u,n,u,n,n
Cc1ccccc1S(=O)(=O)Cc1ccc(C(=O)NCCCN2CCN(C)CC2)o1,n,u,n,n,u,n,n
O=C(NCC(c1cccnc1)N1CCN(c2ccccc2F)CC1)C1CCCCC1 (stereo unspecified),n,x,n,n,u,n,n
COc1ccc(/C(N)=N/OC(=O)c2cccc([N+](=O)[O-])c2C)cc1OC,n,x,13µM,n,u,u,n
CCOC(=O)c1ccc(NC(=O)C2CCN(C(=O)c3ccc(OC)c(OC)c3)CC2)cc1,n,u,x,n,u,10µM,n
O=C(Cn1cnc2ccccc21)N1CCN(S(=O)(=O)c2ccccc2)CC1,n,n,n,n,n,u,x
c1ccc(N2CCN(CCc3nnc4n3CCCCC4)CC2)cc1,n,n,x,n,u,n,n
O=C1c2ccccc2NC(c2ccc(-c3cccc([N+](=O)[O-])c3)o2)N1O (stereo unspecified),u,u,u,n,10µM,n,+
